Test results reported in the supplement of paper PMC7366291.
Counter-ions that a name gives are not always drawn. ± gives the standard deviation.

System: Danio rerio Tg(wt1b:EGFP) embryo, pronephros
Experiment: glomerular separation, fold change vs DMSO control; higher = glomeruli further apart (abnormal)
Settings: 25 µM; exposure: 24-48 hpf
Procedure, shortened: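 Dechorionated Tg(wt1b:EGFP) zebrafish embryos were exposed to 25 μM compound in 0.5% DMSO, HEPES-buffered E3 with 0.003% PTU, from 24 to 48 hpf at 28.5°C. Pronephroi were imaged dorsally in agarose-filled 96-well plates (470 nm, 10 z-slices). On maximum projections, 16 reference points were set manually in Fiji and a macro computed distances and angles. Values more than 2 SD from the feature mean were excluded. Each feature is a fold change relative to the mean of same-day DMSO controls.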

`N=C(N=C(N)N)N1CCOCC1` [Moroxidine hydrochloride] and `CCOC(=O)C1=C[C@]2(CC)CCCN3CCc4c(n1c1ccccc41)[C@@H]32` [Vinpocetine] are within error of each other in glomerular separation: 1.26 ± 0.44 for the first, 1.08 ± 0.2 for the second.

`Cn1c(=O)c2nc[nH]c2n(C)c1=O` [Theophylline monohydrate] and `Cc1ncc([N+](=O)[O-])n1CC(C)O` (stereo not given) [Secnidazole] are within error of each other in glomerular separation: 0.92 ± 0.21 for the first, 0.775 ± 0.29 for the second.

`COc1cnc(NS(=O)(=O)c2ccc(N)cc2)nc1` [Sulfameter] and `COc1cc([S+](C)[O-])ccc1-c1nc2cccnc2[nH]1` (stereo not given) [Sulmazole] are within error of each other in glomerular separation: 0.925 ± 0.34 for the first, 0.979 ± 0.27 for the second.

Going from `CC(Oc1ccccc1)C(=O)N[C@@H]1C(=O)N2[C@@H]1SC(C)(C)[C@@H]2C(=O)O` (stereo not given in full) [Phenethicillin potassium salt] to `CC(C(=O)O)c1ccc(-c2ccccc2)c(F)c1` (stereo not given) [Flurbiprofen], the glomerular separation rises from 0.88 ± 0.24 to 5.61 ± 1.3.

`CO[C@H]1/C=C/O[C@@]2(C)Oc3c(C)c(O)c4c(c3C2=O)C2=NC3(CCN(CC(C)C)CC3)NC2=C(NC(=O)/C(C)=C\C=C\[C@H](C)[C@H](O)[C@@H](C)[C@@H](O)[C@@H](C)[C@H](OC(C)=O)[C@@H]1C)C4=O` [Rifabutin] and `C[C@]12CCC(=O)C=C1CC[C@@H]1[C@@H]2[C@@H](O)C[C@@]2(C)[C@H]1CC[C@]2(O)C(=O)CO` [Hydrocortisone base] are within error of each other in glomerular separation: 1.4 ± 0.24 for the first, 1.25 ± 0.65 for the second.

`NC1CCN(c2nc3c(cc2F)c(=O)c(C(=O)O)cn3-c2ccc(F)cc2F)C1` (stereo not given) [Tosufloxacin hydrochloride] and `COc1cc(C(=O)NS(=O)(=O)c2ccccc2C)ccc1Cc1cn(C)c2ccc(NC(=O)OC3CCCC3)cc12` [Zafirlukast] are within error of each other in glomerular separation: 0.995 ± 0.36 for the first, 0.957 ± 0.46 for the second.

`CCCN[C@H]1CCc2nc(N)sc2C1` [Pramipexole dihydrochloride] and `CCCc1cc(C(N)=S)ccn1` [Prothionamide] are within error of each other in glomerular separation: 0.857 ± 0.44 for the first, 0.957 ± 0.36 for the second.

`CCN(CC)CCNC(=O)c1cc(S(C)(=O)=O)ccc1OC` [Tiapride hydrochloride] and `COc1cc(C(=O)NC2CCCNC2)cc(OC)c1OC` (stereo not given) [Troxipide] are within error of each other in glomerular separation: 1.1 ± 0.29 for the first, 1.14 ± 0.54 for the second.

`CC(C)/N=c1\cc2n(-c3ccc(Cl)cc3)c3ccccc3nc-2cc1Nc1ccc(Cl)cc1` [Clofazimine] and `Cc1cc(/C=C/c2ccc3cc(N(C)C)ccc3[n+]2C)c(C)n1-c1ccccc1` [Pyrvinium pamoate] are within error of each other in glomerular separation: 1.02 ± 0.29 for the first, 1.12 ± 0.41 for the second.

`CCOC(=O)NNc1nncc2ccccc12` [Todralazine hydrochloride] and `c1ccc2[nH]c(-c3cscn3)nc2c1` [Tiabendazole] are within error of each other in glomerular separation: 0.937 ± 0.25 for the first, 1.4 ± 0.65 for the second.

`Nc1nc(/C(=C/CC(=O)O)C(=O)N[C@@H]2C(=O)N3C(C(=O)O)=CCS[C@H]23)cs1` [Ceftibuten] and `Nc1ccn([C@@H]2O[C@H](CO)[C@@H](O)[C@@H]2O)c(=O)n1` [Cytarabine] are within error of each other in glomerular separation: 0.515 ± 0.17 for the first, 0.773 ± 0.16 for the second.

`C[C@@H](O)[C@H]1C(=O)N2C(C(=O)O)=C(S[C@@H]3CN[C@H](C(=O)N(C)C)C3)[C@H](C)[C@H]12` [Meropenem] and `C[C@]12C=CC(=O)C=C1CC[C@@H]1[C@@H]2[C@@H](O)C[C@@]2(C)[C@H]1CC[C@]2(O)C(=O)CO` [Prednisolone] are within error of each other in glomerular separation: 1.03 ± 0.35 for the first, 1.36 ± 0.94 for the second.

`COc1ccc(CC(C)NCC(O)c2ccc(O)c(NC=O)c2)cc1` (stereo not given) [Formoterol fumarate] and `COc1ccc([C@@H]2Sc3ccccc3N(CCN(C)C)C(=O)[C@@H]2OC(C)=O)cc1` [Diltiazem hydrochloride] are within error of each other in glomerular separation: 0.928 ± 0.31 for the first, 0.914 ± 0.32 for the second.

First: OCCOCCN1CCN(C2=Nc3ccccc3Sc3ccccc32)CC1 [Quetiapine hemifumarate]
Second: CCN(CC)C(C)CN1c2ccccc2Sc2ccccc21 (stereo not given) [Ethopropazine hydrochloride]
The glomerular separation of the first is higher: 0.872 ± 0.15 for the first, 0.571 ± 0.084 for the second.

`CN(C)CCCN1c2ccccc2CCc2ccccc21` [Imipramine hydrochloride] and `CN(C)CCCN1c2ccccc2Sc2ccc(Cl)cc21` [Chlorpromazine hydrochloride] are within error of each other in glomerular separation: 0.946 ± 0.39 for the first, 0.83 ± 0.37 for the second.

`Clc1ccccc1CN1CCc2sccc2C1` [Ticlopidine hydrochloride] and `Clc1ccc(C(Cn2ccnc2)OCc2ccsc2Cl)c(Cl)c1` (stereo not given) [Tioconazole] are within error of each other in glomerular separation: 1.13 ± 0.49 for the first, 1.29 ± 0.51 for the second.

`O=C(O[C@@H]1C[C@@H]2C[C@H]3C[C@H](C1)N2CC3=O)c1c[nH]c2ccccc12` [Dolasetron mesilate] and `CCOc1cc(CC(=O)N[C@@H](CC(C)C)c2ccccc2N2CCCCC2)ccc1C(=O)O` [Repaglinide] are within error of each other in glomerular separation: 0.787 ± 0.28 for the first, 1.44 ± 0.91 for the second.

`COCCCOc1ccnc(C[S+]([O-])c2nc3ccccc3[nH]2)c1C` (stereo not given) [Rabeprazole Sodium salt] and `CN(Cc1ccc(C(C)(C)C)cc1)Cc1cccc2ccccc12` [Butenafine Hydrochloride] are within error of each other in glomerular separation: 0.694 ± 0.27 for the first, 0.932 ± 0.4 for the second.

Compared with `Clc1ccc(COC(Cn2ccnc2)c2ccc(Cl)cc2Cl)c(Cl)c1` (stereo not given) [Miconazole], `CC(C)OC(=O)CCC/C=C\C[C@@H]1[C@@H](CC[C@@H](O)CCc2ccccc2)[C@H](O)C[C@@H]1O` [Latanoprost] is lower in glomerular separation: 3.42 ± 1.6 for the first, 1.02 ± 0.44 for the second.

Compared with `NCCc1c[nH]cn1` [Histamine dihydrochloride], `CC1=C(/C=C/C(C)=C/C=C/C(C)=C\C(=O)O)C(C)(C)CCC1` [Isotretinoin] is higher in glomerular separation: 1.1 ± 0.25 for the first, 4.83 ± 2.1 for the second.
